Source: PubChem BioAssay
GRK2 aptamer HTS: blocks RNA aptamer binding to human GRK2 | bead flow cytometry, FAM-aptamer displacement from GRK2 | inhibition of aptamer binding, % at 10 µM | 330,000 tested, 0.59% active | AID 488847;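 active = inhibition of aptamer binding above 40%, roughly 3 SD of noise, on plates passing a quality check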;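 also: median bead fluorescence of bound FAM aptamer so fluorescent compounds give negative values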
PREPL inh: inhibits the human prolyl oligopeptidase-like enzyme. Q4J6C6. recombinant PREPL, fluorescence polarization activity-based probe. inhibition, % at 5.96 µM. 320,000 tested, 0.68% active
GASC-1 inh: human JMJD2C demethylase inhibition | Q9H3R0 | GST-JMJD2C(1-420) H3K9me3 demethylation, DELFIA europium | inhibition, % at 2.35 µM | 330,000 tested, 0.069% active | AID 2099;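 active = more than half of a compound's replicate wells show inhibition beyond 50%, single wells judged on their own value; inconclusive = some, but no more than half, of replicates pass 50% inhibition; inactive = no replicate passes 50% inhibition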;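 also: signal counts dimethyl H3K9 product captured on neutravidin plate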
Pemphigus Ab inh: human desmoglein-3 autoantibody binding inhibition | binding (percent of control), % at 10 µM | 310,000 tested, 0.48% active | P32926 | DSG3-coupled beads, scFv-anti-DSG3-GFP binding, flow cytometry; active compounds read low;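 active = binding more than 3 SD below its plate's average and above zero; inconclusive = below that plate limit but binding exactly zero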;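 also: hits lower antibody fragment binding to DSG3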
VLA-4 inh: inhibition in a human VLA-4 binding assay; P13612; VLA-4 expressing cells, ligand binding flow cytometry; inhibition, % (about 7 µM as worked out from the volumes in the protocol); 330,000 tested, 0.2% active; AID 2557; in the data active = inhibition above about 50%
PREPL inh cf: human PREPL inhibition, confirmation; recombinant PREPL, fluorescence polarization activity probe; 2,000 tested, 67% active; shares compounds with PREPL inh; inhibition, % at 5.96 µM
Large screens that a line does not name were inactive (follow-up assays come after a bar, where shown). Rows were chosen to be rich in hits. Some 1.6% of all compounds tested hit in one or more screens of this group. Rule as the data show it, unless noted: active = inhibition above about 43%; inactive = the rest.

CC(C)c1nnc(NC(=O)CCC(=O)N2CCN(c3ccc(F)cc3)CC2)s1	none
Nc1c(C(=O)NCc2ccc3c(c2)OCO3)c2nc3ccccc3nc2n1CCCN1CCOCC1	PREPL inh 52 | PREPL inh cf 54
Oc1ccccc1N1CCN(c2ccc3ccccc3n2)CC1	PREPL inh 54 | PREPL inh cf inactive
CN(C)c1ccc(NC(=O)c2ccc(Cn3cc([N+](=O)[O-])cn3)cc2)cc1	PREPL inh 48 | PREPL inh cf 57
COc1ccc(CCNC(=O)c2ccccc2C(=O)NCCc2ccc(OC)cc2)cc1	none
O=[N+]([O-])c1cccc(/C=C/c2nc[nH]c2[N+](=O)[O-])c1	PREPL inh 45, Pemphigus Ab inh 63 | PREPL inh cf inactive
C[C@@H](NCCCn1cnc2c(OCc3ccccc3)ncnc21)c1cccc2ccccc12	none (no result: GRK2 aptamer HTS, PREPL inh, GASC-1 inh, VLA-4 inh)
O=C(CCn1c(=O)oc2cc(Cl)ccc21)Nc1ccc(N2CCOCC2)cc1	PREPL inh 49 | PREPL inh cf 49
CC(C)CN(CCNC(=O)CN1N=C(c2ccc(Cl)cc2)CCC1=O)CC(C)C	PREPL inh 49 | PREPL inh cf inactive
Cc1onc(-c2ccccc2)c1C(=O)NCCSCc1ccco1	none
O=C(/C=C/c1ccc(Cl)cc1)NCc1cccs1	none
C/C(=N\Nc1nc2ccccc2[nH]1)c1ccc2c(c1)OCO2	PREPL inh 47 | PREPL inh cf 44
O=C(CCC(=O)c1ccc(F)cc1)Nc1cccc(Br)c1	none
CN(C)S(=O)(=O)c1ccc(Cl)c(C(=O)NC2=NCCS2)c1	none
Cc1ccccc1C(=O)N1CCC2CC1c1cc(-c3ccc(F)cc3)ccc12 (stereo not drawn)	none (no result: GRK2 aptamer HTS, PREPL inh, GASC-1 inh, VLA-4 inh)
CCOC(=O)Nc1ccc(Oc2ccccc2)cc1	none
CC(=O)NC1=C(Nc2ccc(N(C)C)cc2)C(=O)c2ccccc2C1=O	PREPL inh 49 | PREPL inh cf inactive
COc1ccc(NS(=O)(=O)c2cc([N+](=O)[O-])ccc2N/N=C/c2c(C)[nH]c3ccccc23)cc1	none (no result: GRK2 aptamer HTS, PREPL inh, GASC-1 inh, VLA-4 inh)
O=C(COc1ccc(F)c(Cl)c1)Nc1ccc(N2CCOCC2)cc1	PREPL inh 56 | PREPL inh cf 55
O=C(O)C1Nc2ccc(OC(F)(F)F)cc2C2C=CCC12 (stereo not drawn)	none (no result: Pemphigus Ab inh)
Cc1ccc(NS(=O)(=O)c2ccc(NC(=O)CSc3ccc(Cl)cc3)cc2)c(C)c1	none
C[C@H](CO)N1C[C@H](C)[C@@H](CN(C)Cc2ccncc2)Oc2c(NS(=O)(=O)c3ccc(Cl)cc3)cccc2C1=O	PREPL inh 48 | PREPL inh cf 45
Cc1ccc(S(=O)(=O)N(C)C[C@@H]2Oc3ccc(NS(C)(=O)=O)cc3CC(=O)N([C@H](C)CO)C[C@@H]2C)cc1	none
Cc1nn(-c2ccccc2)c(N2CCCC2)c1/C=N/NC(=O)c1cc(-c2ccccc2)nc2ccccc12	none
Cc1c(NCc2cc(Cl)cc(Cl)c2O)c(=O)n(-c2ccccc2)n1C	PREPL inh 50 | PREPL inh cf 58
COc1ccc([C@@H]2CC=C(C(=O)O)[C@H](c3ccc(C)cc3)N2S(=O)(=O)c2ccc(C)cc2)cc1OC	none
COc1ccc(S(=O)(=O)N2CCOCC2)cc1NC(=O)CCCOc1ccc(C(C)=O)cc1	none (no result: GRK2 aptamer HTS, PREPL inh, GASC-1 inh, VLA-4 inh)
CC[C@@H]1C=C(C(=O)O)[C@H](c2ccc(C#N)cc2)N1S(=O)(=O)c1ccc(C)cc1	none (no result: GASC-1 inh)
CCCCC1=CC2=C(c3ccco3)C(=O)C(C)(OC(=O)c3ccc(OC)cc3)C(=O)C2=CN1CCN1CCOCC1 (stereo not drawn)	PREPL inh 59 | PREPL inh cf 47
Cc1c(-n2c(SCC(=O)O)nnc2-c2ccccc2Br)c(=O)n(-c2ccccc2)n1C	none
Cc1oc(-c2ccccc2Cl)nc1CS(=O)(=O)CC(=O)NCCc1ccccc1	none
COc1cccc(C(=O)NNC(=O)c2ccc3ccccc3c2)c1	none (no result: GRK2 aptamer HTS, PREPL inh, GASC-1 inh, VLA-4 inh)
CC(C)c1nnc(NC(=O)CCC(=O)N2CCN(c3ccc(Cl)cc3)CC2)s1	PREPL inh 43 | PREPL inh cf inactive
Nc1ncnn1Cc1ccccc1	none (no result: GRK2 aptamer HTS, PREPL inh, GASC-1 inh, VLA-4 inh)
C/C(=N\Nc1nc2ccccc2[nH]1)c1cc2ccccc2o1	PREPL inh 76 | PREPL inh cf 72
